Measurements from PubChem BioAssay (NCATS).
Records with an inconclusive call do not appear. Where a call stands in place of a potency, no number is given. Active and inactive are the calls of the source. The call rests on the fitted dose curve; in most records, active means well fitted curve in the direction sought with a large enough effect; inconclusive means small, poorly fitted or top-dose-only effect, or another doubt; inactive means no such curve, though single readings can be large; an effect the other way counts as inactive or inconclusive.

Assays:
[1] = qHTS of pediatric cancer cell lines to identify multiple opportunities for drug repurposing: Primary screen for NB-EBc1 cells (AID 1347095); further: potency means the concentration at half of the fitted maximal effect
Method in brief: (§1)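 Primary screen of approved and investigational compounds on cells in growth media at 37 degrees C, 5% CO2. MIPE set at 11-point and NPC set at 8-point dilutions; viability scored by ATP-based luminescence at 48 hours.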

[2] = qHTS of pediatric cancer cell lines to identify multiple opportunities for drug repurposing: Primary screen for U-2 OS cells (AID 1347096); further: nearly all actives have a fitted effect of over 50% in size
Method in brief: (§2)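 Cells (500-1,000/well) rested 5 h, then received compounds for 48 h; metabolically active cells were measured by CellTiter-Glo luminescence. Final concentrations spanned up to 46 µM (MIPE, 11-point) or 0.59 nM-46 µM (NPC, 8-point) in primary screens, 11-point in follow-ups.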

[3] = qHTS of pediatric cancer cell lines to identify multiple opportunities for drug repurposing: Primary screen for Saos-2 cells (AID 1347097); further: nearly all actives have a fitted effect of over 40% in size; further: potency means the concentration at half of the fitted maximal effect
Method in brief: as §1

[4] = qHTS of pediatric cancer cell lines to identify multiple opportunities for drug repurposing: Primary screen for NB1643 cells (AID 1347099); further: nearly all actives have a fitted effect of over 50% in size; further: potency means the concentration at half of the fitted maximal effect
Method in brief: as §1

[5] = qHTS of pediatric cancer cell lines to identify multiple opportunities for drug repurposing: Primary screen for LAN-5 cells (AID 1347100); further: potency means the concentration at half of the fitted maximal effect
Method in brief: as §2

[6] = qHTS of pediatric cancer cell lines to identify multiple opportunities for drug repurposing: Primary screen for BT-12 cells (AID 1347101); further: nearly all actives have a fitted effect of over 25% in size; further: potency means the concentration at half of the fitted maximal effect
Method in brief: as §2

[7] = qHTS of pediatric cancer cell lines to identify multiple opportunities for drug repurposing: Primary screen for Rh18 cells (AID 1347102); further: nearly all actives have a fitted effect of over 65% in size; further: potency means the concentration at half of the fitted maximal effect
Method in brief: as §2

[8] = qHTS of pediatric cancer cell lines to identify multiple opportunities for drug repurposing: Primary screen for OHS-50 cells (AID 1347103); further: nearly all actives have a fitted effect of over 40% in size; further: potency means the concentration at half of the fitted maximal effect
Method in brief: as §2

[9] = qHTS of pediatric cancer cell lines to identify multiple opportunities for drug repurposing: Primary screen for RD cells (AID 1347104); further: nearly all actives have a fitted effect of over 55% in size; further: potency means the concentration at half of the fitted maximal effect
Method in brief: as §1

[10] = qHTS of pediatric cancer cell lines to identify multiple opportunities for drug repurposing: Primary screen for SK-N-SH cells (AID 1347098); further: nearly all actives have a fitted effect of over 65% in size; further: potency means the concentration at half of the fitted maximal effect
Method in brief: as §2

SMILES	Potency [1]	Potency [2]	Potency [3]	Potency [4]	Potency [5]	Potency [6]	Potency [7]	Potency [8]	Potency [9]	Potency [10]
CC(=O)N(C)c1cccc(-c2ccnc3c(C(=O)c4cccs4)cnn23)c1	inactive	inactive	inactive	inactive	inactive	inactive	inactive	inactive	inactive	–
CC(N[C@H]1C[C@H]1c1ccccc1)c1ccc2c(c1)OCCO2 (some centres undefined)	inactive	inactive	inactive	inactive	inactive	inactive	inactive	inactive	inactive	–
c1ccc2c(CN3CCNCC3)cccc2c1	inactive	inactive	inactive	–	–	inactive	inactive	–	inactive	inactive
Cc1nc(-c2ccc(-c3ccc(C(=O)N4CCc5cc6c(cc54)C4(CCN(C)CC4)CO6)cc3)c(C)c2)no1	inactive	inactive	inactive	inactive	inactive	inactive	inactive	inactive	inactive	–
CC(C)(C)[C@]1(O)C[C@@H]2OC(=O)C[C@@]23C(=O)O[C@@H]2OC(=O)[C@H](O)C213 (some centres undefined)	inactive	inactive	inactive	inactive	inactive	inactive	inactive	inactive	inactive	–
COc1cc2cc(c1Cl)N(C)C(=O)C[C@H](OC(=O)C(C)C)[C@]1(C)O[C@H]1[C@H](C)[C@@H]1C[C@@](O)(NC(=O)O1)[C@H](OC)C=CC=C(C)C2	0.001 µM (active)	inactive	0.662 µM (active)	–	0.001 µM (active)	48.5 nM (active)	inactive	–	–	–
COc1cc([C@@H]2c3cc4c(cc3[C@@H](O)C3COC(=O)C32)OCO4)cc(OC)c1O (some centres undefined)	0.0066 µM (active)	inactive	0.0209 µM (active)	6.62 µM (active)	0.0132 µM (active)	–	inactive	–	–	–
O=C(O)CCCOc1ccc(Cl)cc1Cl	inactive	inactive	inactive	inactive	inactive	inactive	inactive	–	inactive	–
O=C(N[C@H]1CN2CCC1CC2)c1ccc(Cl)cc1	inactive	inactive	–	2.64 µM (active)	inactive	inactive	–	–	26.4 µM (active)	6.81 µM (active)
COc1ccc2c(c[n+](C)c3c4cc5c(cc4ccc23)OCO5)c1OC	5.26 µM (active)	–	9.35 µM (active)	7.43 µM (active)	8.33 µM (active)	24300 nM (active)	8.33 µM (active)	8.63 µM (active)	10.5 µM (active)	12.1 µM (active)
CCCCC(CC)COC(=O)c1ccccc1C(=O)OCC(CC)CCCC (centres undefined)	inactive	inactive	–	inactive	inactive	inactive	inactive	–	inactive	–
COc1ccc(C(c2ccc(OC)cc2)C(Cl)(Cl)Cl)cc1	13.5 µM (active)	–	30.3 µM (active)	42.8 µM (active)	–	–	–	–	–	49.8 µM (active)
C=CCC1=C(C)C(OC(=O)C2C(C=C(C)C)C2(C)C)CC1=O (centres undefined)	68.6 µM (active)	–	–	–	–	–	inactive	28.2 µM (active)	–	inactive
c1cc2ccc3cccc4ccc(c1)c2c34	inactive	inactive	–	inactive	inactive	inactive	inactive	–	inactive	inactive
CO[C@H]1CCC(O[C@H]2C[C@H]([C@]3(C)CC[C@]4(C[C@H](O)[C@@H](C)[C@@H]([C@@H](C)C=C(C)C(=O)[C@H](C)C[C@H](C)C(=O)O)O4)O3)O[C@]3(O[C@@H]([C@H]4O[C@@](O)(CO)[C@H](C)C[C@H]4C)C[C@H]3C)[C@H]2C)O[C@H]1C (some centres undefined)	0.209 µM (active)	–	2.64 µM (active)	1.05 µM (active)	0.372 µM (active)	273 nM (active)	2.96 µM (active)	0.217 µM (active)	1.87 µM (active)	30.4 µM (active)
Cc1[nH]nc2ccc(-c3cncc(OC[C@@H](N)Cc4c[nH]c5ccccc45)c3)cc12	1.66 µM (active)	inactive	–	–	0.166 µM (active)	1530 nM (active)	2.96 µM (active)	–	1.48 µM (active)	0.304 µM (active)
CC1(N2CCC(n3c([C@@H]4CCCNC4)nc4ccccc43)CC2)CCCCCCC1	inactive	inactive	–	inactive	20.9 µM (active)	–	–	24.3 µM (active)	13.2 µM (active)	30.4 µM (active)
CC1(C)CC/C(=C/c2ccc(Cl)cc2)C1(O)Cn1cncn1 (centres undefined)	inactive	inactive	–	inactive	–	inactive	inactive	–	inactive	–
O=c1[nH]c2ccccc2n1C1CCN(Cc2ccc(-c3[nH]c4cc5ncnc5cc4nc3-c3ccccc3)cc2)CC1	20.9 µM (active)	–	16.6 µM (active)	20.9 µM (active)	14.8 µM (active)	–	–	1.72 µM (active)	–	inactive
Nc1ccc(Sc2ccc(N)cc2)cc1	inactive	inactive	–	inactive	inactive	inactive	inactive	inactive	inactive	inactive
COC[C@H]1OC(=O)c2coc3c2[C@@]1(C)C1=C(C3=O)[C@@H]2CC[C@H](O)[C@@]2(C)C[C@@H]1OC(C)=O	0.526 µM (active)	–	2.09 µM (active)	–	2.64 µM (active)	–	4.69 µM (active)	0.306 µM (active)	14.8 µM (active)	27.1 µM (active)
CCO/N=C(\CC)C1=C(O)CC(c2c(C)cc(C)cc2C)CC1=O (centres undefined)	inactive	inactive	–	–	inactive	–	–	–	inactive	–
Cc1c(C(=O)Nc2cccc(C(F)(F)F)c2)cc(-c2ccccc2)n1CCCN1CCOCC1	18.7 µM (active)	–	18.7 µM (active)	23.5 µM (active)	18.7 µM (active)	–	–	24.3 µM (active)	18.7 µM (active)	24.1 µM (active)
